Results reported in ChEMBL document CHEMBL1157539, “Thousands of chemical starting points for antimalarial lead identification” (Nature, 2010).

How the values were obtained:
Type in all cases: functional
Plasmodium falciparum [1] = assay: GSK_TCMDC: Inhibition of Plasmodium falciparum 3D7 in whole red blood cells, using parasite LDH activity as an index of growth. Test compounds present at 2uM
Plasmodium falciparum [2] = assay: GSK_TCMDC: Inhibition of Plasmodium falciparum Dd2 in whole red blood cells, using parasite LDH activity as an index of growth. Test compounds present at 2uM
HepG2 = assay: GSK_TCMDC: Percent inhibition of human HepG2 cell line. Test compounds present at 10uM.

Row | SMILES | Inhibition (Plasmodium falciparum [1]) | Inhibition (Plasmodium falciparum [2]) | Inhibition (HepG2)
1 | Cc1noc(C)c1-c1ccc2c(Nc3nccc4ccccc34)c(C(N)=O)cnc2c1 | 100% | 99% | 100%
2 | Cc1cccc(CN2CCCN(Cc3cccc(C(=O)Nc4ccc(C(C)(C)C)cc4)c3)CC2)c1.O=C(O)C(F)(F)F | 89% | 40% | 98%
3 | CN(C)CCNCc1ccc(-c2ccc3c(Nc4ccc(Oc5ccccc5)cc4)ccnc3c2)o1 | 100% | 99% | 19%
4 | CCOc1cc(C(=O)NC2CCN(Cc3ccccc3)CC2)ccc1-c1nc2cc(Cl)c(F)cc2[nH]1 | 100% | 51% | 13%
5 | CC(C)NCc1cccc(-c2ccc(NC(=O)c3cccc(C#N)c3)cc2)c1.O=C(O)C(F)(F)F | 100% | 95% | 22%
6 | COc1cc(C2CCN(CCCCNC(=O)c3ccc(NC(=O)c4ccc(Cl)c(Cl)c4)cc3)CC2)ccc1OC(C)C | 100% | 96% | 45%
7 | CN1CCN(c2ccc(-c3cc(-c4ccncc4)c(-c4ccc(Cl)c(O)c4)o3)cc2)CC1.Cl | 100% | 98% | 0%
8 | O=C(/C=C/c1ccc(Cl)c(Cl)c1)NCCCCCN1CCC(NC(=O)Nc2cc(Cl)cc(Cl)c2)CC1 | 94% | 5% | 98%
9 | CC(=O)c1ccc(S(=O)(=O)N2CCC(C(=O)Nc3ccccc3N3CCCC3)CC2)cc1 | 95% | 99% | 0%
10 | COc1ccc(NC(=O)c2ccc(Br)c(C)c2)cc1N1CCN(Cc2ccccc2)CC1.O=C(O)C(=O)O | 95% | 3% | 0%
11 | O=S(=O)(c1ccc(Cl)cc1Cl)N1CCCCC(c2ccc(C(F)(F)F)cc2)=N1 | 100% | 99% | 10%
12 | CC(C)(C)c1ccc(NC(=O)c2cccc(CN3CCCN(Cc4ccsc4)CC3)c2)cc1.O=C(O)C(F)(F)F | 96% | 3% | 33%
13 | Br.CC1(C)NC(N)=NC(=N)N1OCCCOc1ccccc1Cl | 96% | 94% | 64%
14 | Cc1cccc2nc(-c3ccc(-c4ccc(CN5CCN(CCN6CCOCC6)CC5)cc4)cc3)[nH]c12.O=C(O)C(F)(F)F | 98% | 74% | 49%
15 | O=C(NCCCN1CCCC1=O)c1cnc(N2CCC(Oc3ccccc3)CC2)c(Cl)c1 | 97% | 93% | 7%
16 | COc1ccc(CNCc2ccccc2)cc1-c1ccc(S(=O)(=O)NCCN2CCCC2)cc1.O=C(O)C(F)(F)F | 96% | 39% | 38%
17 | N#Cc1ccc(-n2cc(C(=O)Nc3ccc4c(c3)CCN(C3CCC3)CC4)c(C(F)(F)F)n2)cc1.O=C(O)C(F)(F)F | 100% | 99% | 37%
18 | COc1cc(C)nc2ccc(NC(=O)c3ccc(C(=O)Nc4ccc5nc(C)cc(OC)c5c4)cc3)cc12 | 96% | 72% | 27%
19 | Cc1nnsc1C(=O)Nc1cccc(-c2ccc(-c3nc4cc(F)ccc4[nH]3)cc2)c1 | 100% | 89% | 51%
20 | Cc1cc(N[C@@H](Cc2ccccc2)C(=O)Nc2ccccc2)nc(NCCc2ccc(F)cc2)n1.O=C(O)C(F)(F)F | 96% | 81% | 26%
21 | CN(C)c1ccc(-c2csc(C(=O)NCC3CCN(CC4CCCCC4)C3)c2)cc1.O=C(O)C(F)(F)F (centres undefined) | 86% | 28% | 35%
22 | COc1ccc(NC(=O)c2ccc(NC(=O)c3ccc(Cl)cc3)cc2)cc1N1CCN(C)CC1 | 98% | 40% | 23%
23 | CCc1ccc(CNCC(CCNc2cc(=O)c3ccccc3[nH]2)NCc2cc(Br)cc(Br)c2)o1 (centres undefined) | 100% | 92% | 0%
24 | CCC1N=C(N)N=C(N)N1OCc1ccc(Cl)c(Cl)c1 (centres undefined) | 93% | 90% | 54%
25 | Cc1nc(-c2cccc(C(=O)Nc3cnc4ccccc4c3)c2)no1.O=C(O)C(F)(F)F | 85% | 12% | 15%
26 | O=C(C1CCN(c2nnnn2-c2ccccc2)CC1)N1CCc2ccccc2C1 | 97% | 97% | 0%
27 | Br.Oc1cccc2c1CC(NCc1ccccc1)CC2 (centres undefined) | 90% | 24% | 4%
28 | Clc1ccc2nnc(-c3c(Cl)cccc3Cl)n2n1 | 96% | 60% | 29%
